From PubChem BioAssay
RORgamma inh: ROR gamma (mouse) transcription inhibition; Drosophila S2 Gal4-RORgamma UAS-luciferase reporter, 20 h; Potency, µM (doses to about 53.6 µM), inactives show top-dose activity change, negative = inhibition, hits mostly inhibitors; 310,000 tested, 5.4% active; AID 2551; note: nearly all actives have a fitted effect of over 60% in size
Target sequence (P51450 whole entry, looked up, the tested form may be a part): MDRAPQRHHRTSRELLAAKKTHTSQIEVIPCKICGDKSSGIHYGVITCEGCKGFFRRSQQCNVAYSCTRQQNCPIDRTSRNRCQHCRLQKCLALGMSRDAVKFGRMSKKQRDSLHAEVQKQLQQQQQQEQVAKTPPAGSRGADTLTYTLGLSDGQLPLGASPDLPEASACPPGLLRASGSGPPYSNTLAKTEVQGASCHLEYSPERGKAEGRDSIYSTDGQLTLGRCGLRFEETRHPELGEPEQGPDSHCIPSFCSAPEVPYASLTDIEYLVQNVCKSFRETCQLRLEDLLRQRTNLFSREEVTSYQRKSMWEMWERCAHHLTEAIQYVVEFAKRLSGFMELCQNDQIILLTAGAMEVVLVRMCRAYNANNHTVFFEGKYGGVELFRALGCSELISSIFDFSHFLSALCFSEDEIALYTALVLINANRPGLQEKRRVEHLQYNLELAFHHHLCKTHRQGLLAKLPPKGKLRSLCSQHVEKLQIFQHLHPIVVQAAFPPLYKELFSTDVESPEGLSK
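Drosophila S2 cells stably expressing Gal4-DBD/mouse RORγ fusion under metallothionein promoter plus UAS-luciferase; compound 1 h, then 700 uM CuSO4 induction for 20 h at ambient temperature; inhibition read as reduced luminescence.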
ELG1 DNA repair: blocks ELG1-dependent DNA repair in HEK293T cells; HEK293T ELG1-luciferase reporter, luminescence, 16 h; DNA damage induced by 5-fluorouridine; Potency, µM (doses to about 46.1 µM), for inactives: at the top dose activity change, negative = inhibition, usual class: inhibitors; 330,000 tested, 2.3% active; AID 504467; note: nearly all actives have a fitted effect of over 55% in size
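Luminescence from the luciferase reporter, measured 30 min after ONE-Glo reagent at room temperature, was the read-out. Beforehand, 2,000 cells per well were exposed for 16 hr at 37 °C to 5-fluorouridine together with compound or vehicle.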
12-LOX inh: inhibitors of human 12S-lipoxygenase ALOX12 | 580,000 tested, 1.1% active | purified 12hLO, xylenol orange hydroperoxide absorbance | P18054 | Potency, µM (top dose mostly 108 µM), for inactives: at the highest dose activity change, negative = inhibition, usual class: inhibitors | AID 1671190
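Purified human 12hLO at 150 nM in 25 mM Hepes, 0.01% Triton X-100, pH 7.0, preincubated 15 min at room temperature with compound. Reaction started with 40 uM arachidonic acid, 30 min at room temperature. Hydroperoxide measured by Fe-xylenol orange, 573/405 nm absorbance ratio.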
VP16 counter: inhibits Gal4-VP16 luciferase reporter, ROR gamma counter-screen; Drosophila S2 Gal4-VP16 UAS-luciferase, luminescence, 20 h; Potency, µM (top dose mostly 53.6 µM), for the others: at the top dose activity, negative = inhibition, hits mostly inhibitors; 310,000 tested, 3.5% active;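 note: Gal4-VP16 expression switched on by copper sulfate through the metallothionein promoter; nearly all actives have a fitted effect of over 50% in size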
DT40 TDP1 CPT: DT40-hTDP1 cell growth loss with CPT; chicken DT40 Tdp1-/-;hTDP1 cells + 20 nM CPT, ATP luminescence, 48 h; Potency, µM (series often up to 46.2 µM), for inactives: at the highest dose activity change, negative = growth inhibition, usual class: inhibitors; 420,000 tested, 12% active; AID 686979; note: nearly all actives have a fitted effect of over 55% in size
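Chicken DT40 Tdp1-/- cells complemented with human TDP1, 400 cells/well, exposed to compounds plus 20 nM camptothecin for at least 48 h at 37 C; viability read as ATP content by CellTiter-Glo luminescence.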
DT40 TDP1 no CPT: qHTS for Inhibitors of human tyrosyl-DNA phosphodiesterase 1 (TDP1): qHTS in cells in absence of CPT; DT40 Tdp1-/- hTDP1 cells, no CPT, ATP luminescence, 48 h; Potency, µM (series often up to 46.2 µM), for the others: top-dose activity change, negative = growth inhibition, actives largely listed as inhibitors; 420,000 tested, 15% active; note: nearly all actives have a fitted effect of over 55% in size
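Compound effects on proliferation are scored in DT40 Tdp1-/-;hTDP1 cells in the absence of CPT. ATP levels (CellTiter-Glo luminescence) are recorded after a ≥48 hr, 37 °C incubation.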
* marks the source's active call; other numbers are inactive results; ? = inconclusive; · = no result given; [ ] = dose if it differs, or a comment. Hits are enriched below; roughly 15% of the tested compounds scored in any of these assays. Calls come from the whole dose curve; as a rule, active = well fitted curve in the direction sought with a large enough effect; inconclusive = small, poorly fitted or top-dose-only effect, or another doubt; inactive = no such curve, though single readings can be large; an effect the other way counts as inactive or inconclusive. % is set by controls: 0 for no effect and ±100 for the full control effect; potency is the fitted concentration of half-maximal effect.

SMILES	RORgamma inh	ELG1 DNA repair	12-LOX inh	VP16 counter	DT40 TDP1 CPT	DT40 TDP1 no CPT
COc1ccc(CCNC(=O)c2c(-c3ccccc3Cl)noc2C)cc1	10%	?	-23%[57.4 µM]	11%	-25%	?
O=S(=O)(NC1CCN(S(=O)(=O)c2ccc(C(F)(F)F)cc2)CC1)c1cccs1	·	·	-2%	·	·	·
COc1ccc(CCN2C(=O)CC(Nc3ccc(N4CCOCC4)cc3)C2=O)cc1OC (centres undefined)	6%	·	5%	-14%	0%	2.3µM*
O=C(N/N=C/c1ccc(Cl)cc1Cl)c1cccc(N2CCCC2=O)c1	8%	15%	6%	-3%	-27%	-23%
O=C1c2ccccc2NC(c2cnn(-c3ccccc3)n2)N1c1ccc2c(c1)OCO2 (centres undefined)	·	·	7%	·	·	·
COc1ccc(NC(=O)N2CCN(Cc3ccccc3C)CC2)cc1OC	·	·	13%	·	·	·
COc1ccc(Br)cc1CN(C)CC(=O)Nc1cccc(S(=O)(=O)N2CCCC2)c1	·	?	-31%	·	15µM*	10µM*
Cc1c(C)n(Cc2ccc(F)cc2)c2ccc(C(=O)N3CCN(c4ccc(F)cc4)CC3)cc12	·	·	0%	·	21µM*	23µM*
COc1ccc(C)cc1NC(=O)c1nnn(Cc2cccc(Br)c2)c1N	·	·	-15%	·	-23%	-23%
CSS(=O)(=O)c1cccc2cccnc12	?	?	?	?	5.8µM*	5.8µM*
CCCCCOc1ccccc1Cn1c(=O)oc2ccc(C)cc21	·	·	3%	·	-5%	-23%
COCC1CN(C)CC12CCN(Cc1ccc(OC)c(OC)c1Cl)CC2 (centres undefined)	·	·	93%	·	·	·
O=C(c1ccncc1)N1CCN(c2cccc(C(F)(F)F)c2)CC1	1%	-4%	3%	0%	?	?
Cc1ccc(S(=O)(=O)NCCC(=O)OCC(=O)NCCc2ccccc2)cc1C	·	1%	1%	·	11%	1%
Cc1nn(Cc2ccc(F)cc2)c(C)c1NC(=O)c1noc2c1CCCCC2	16%	18µM*	-6%	3%	?	?
C[N+]1(Cc2c(Cl)cccc2Cl)CCN(/C=C/C(=O)C(F)(F)F)CC1	·	·	-65%	·	·	·
Cc1ccc(C2(O)C(=O)c3ccccc3C2=O)c(O)c1C	23%	-24%	?	6%	?	?
CC(C)Nc1ccc(Nc2ccnc3cc4ccccc4cc23)cc1	?	29%	?	?	8.2µM*	7.3µM*
Clc1ccc(/C=C/c2nc3ccccc3[nH]2)c(Cl)c1	?	?	-29%	7.1µM*	13µM*	18µM*
COc1ccc(N2C(N)=NC(N)=NC23CCCC3)cc1	3%	-3%	25%	0%	?	1.5µM*
COc1ccc(CNC(=O)c2nc(S(=O)(=O)Cc3ccccc3)ncc2Cl)cc1	5.6µM*	?	-8%	3.5µM*	1.3µM*	1.3µM*
O=C(Nc1cccc(S(=O)(=O)N2CCCCC2)c1)c1cccc2cccnc12	·	·	-2%	·	·	·
Cc1ccc(NC(=O)c2ccc([N+](=O)[O-])o2)c(C)c1	24%	-11%	-5%	-5%	23µM*	?
O=C(c1cncc(Br)c1)N1CCC(c2nc(C3CCOCC3)no2)CC1	·	·	8%	·	·	·
Cc1cc([N+](=O)[O-])ccc1NCc1ccc2ccccc2c1	43%	2%	8%	-2%	?	18µM*
SMILES	RORgamma inh	ELG1 DNA repair	12-LOX inh	VP16 counter	DT40 TDP1 CPT	DT40 TDP1 no CPT
Cc1ccc(NC(C(=O)c2ccccc2)c2ccccc2)cc1 (centres undefined)	·	·	?	·	?	13µM*
COc1ccc(Cn2c(=O)[nH]c3cc(C(=O)N4CCN(c5ccc(OC)cc5)CC4)ccc3c2=O)cc1	4%	-12%	·	-2%	-3%	?
Cc1ccccc1-n1c(-c2csc3ccccc23)n[nH]c1=S	1.1µM*	-9%	?	?	-22%	?
CCOc1ccc(CN2CCC(n3nccc3NC(=O)CCCc3ccccc3)CC2)cc1	13%	?	-9%	-1%	?	?
O=C1CC(c2ccco2)Cc2[nH]c(=O)c(C(=O)Nc3ccccc3)cc21 (centres undefined)	·	·	·	·	?	10µM*
COc1ccccc1NC(=O)Cn1nc2n(c1=O)CCCCC2	·	·	29%	·	·	·
Cc1cc(OCc2cc(C(=O)N(C)Cc3nonc3C)no2)cc(C)c1Cl	-9%	-1%	-3%	-3%	?	-3%
COc1ccc(/C=C/C(=O)Nc2ccc3c(c2)CCC3)cc1OC	?	-19%	6%	4µM*	-8%	?
CC(C)CN1C(=O)c2ccccc2C(C(=O)Nc2ccncc2)C12CCCC2 (centres undefined)	·	·	48%	·	·	·
CCOc1ccc2c(n1)CCN(C(=O)c1ccc(OC)cc1OC)C2	·	·	22%	·	·	·
Cc1c(CCC(=O)N[C@@H](C)C(=O)O)c(=O)oc2cc3oc4c(c3cc12)CCCC4	-44%	?	1%	?	3%	1%
COC(=O)CC1Oc2ccc(F)cc2-n2cc(-c3ccc(C)cc3)nc21 (centres undefined)	·	·	-13%	·	9.2µM*	7.3µM*
Cc1cc(Cl)c(S(=O)(=O)N2CCN(c3ccccn3)CC2)cc1OCC(=O)NC1CCCCC1	36%	21µM*	3%	-13%	?	21µM*
O=C(COc1ccccc1)Nc1cccc2cccnc12	·	·	2%	·	·	·
Cc1cc(C)c(S(=O)(=O)Nc2ccc(N(C)C)cc2)c(C)c1-n1cnnn1	?	20%	-26%	-15%	29µM*	16µM*
COc1cccc(Cn2cc(C(=O)c3ccccc3)c(=O)c3cc4c(cc32)OCO4)c1	·	·	-2%	·	?	?
CCOc1ccc(-c2cn3c(n2)sc2cc(C(=O)NCCCN4CCCCCC4)ccc23)cc1	·	·	?	·	5.8µM*	6.5µM*
